Measured values reported in PubChem BioAssay AID2391 (Southern Research Specialized Biocontainment Screening …, 2010).
Hit rate of the full screen: of about 310,000 compounds, about 410 (0.13%) were called active. Inconclusive results (about 2%) are left out. How the calls were made is not given here. These entries were drawn from the full list. Potency and affinity values are given separately.

Experiment: inhibition of RSV-induced cytopathic effect – HEp-2 cells, primary 10 µM value included (AID 2391)
Conditions: at 10 µM, active compounds read high

CPE inhibition, inactive:
O=C(NCCOc1ccccc1Cl)c1ncn[nH]1 0.27%, CSc1ccc(S(=O)(=O)NCCSC(C)(C)C)cc1 -1.64%, COc1cc(CC2COC(c3ccc(O)c(OC)c3)C2COC(C)=O)ccc1O (centres undefined) 5.55%, CCOC(=O)CCCNC(=O)CCNC(=O)c1ccc(OCCC(C)C)cc1 -2.65%, Cc1ccc(C(=O)N2CCN(c3ccc(NC(=O)c4cccs4)cc3)CC2)cc1 3.02%, Cc1ccc(OCc2cc(C(=O)NCc3cnn(-c4cccc(F)c4)c3)no2)cn1 -0.86%, Cc1nn(-c2ccccc2)c(C)c1/C=N/N1CCN(c2ccccc2)CC1 2.1%, Cc1nn(-c2ccccc2)c(C)c1/C=N/O 5.01%, CC(=O)N1c2ccccc2Nc2ccccc21 0.92%, CC(C)(C)C(=O)CC1(O)C(=O)N(Cc2ccccc2)c2ccccc21 (centres undefined) 1.23%, COc1ccc(NC(=O)CSc2nc3ccccc3nc2N2CCCC2)cc1 5.07%, COc1cccc(NC(=O)CSc2nc3ccccc3nc2N2CCOCC2)c1 1.87%, Cc1cc(C)cc(NC(=O)CSc2nc3ccccc3nc2N2CCCCC2)c1 -0.51%, Cc1cccc(NC(=O)CSc2nc3ccccc3nc2N2CCCC2)c1 43.3%, O=C(CCN1c2ccccc2Sc2ccccc21)OCC(=O)N1CCN(C(=O)c2ccco2)CC1 5.26%, Cc1cc(C)cc(NC(=O)c2ccc(CNc3c(N4CCCC4)c(=O)c3=O)cc2)c1 2.89%, CCOC(=O)/C(C#N)=C/c1c(N2CCN(C)CC2)nc2c(C)cccn2c1=O 1.42%, COc1ccc(NC(=S)N2CCN(c3ccccc3)CC2)c(OC)c1 3.36%, CC(Sc1n[nH]c(N)n1)C(=O)Nc1ccccc1-c1ccccc1 (centres undefined) -0.4%, CCOC(=O)C1(CCOc2ccccc2)CCN(Cc2cccn2-c2ncccn2)CC1 -2.95%, OCC1(CCOc2ccccc2)CCN(Cc2ccncc2)CC1 -0.49%, COc1cc(OC)c(OC)cc1/C=N/NC(=O)c1cccc(S(=O)(=O)N2CCOCC2)c1 0.2%, Cc1cccc(NC(=O)C2CCN(S(=O)(=O)c3ccc4c(c3)NC(=O)CO4)CC2)c1C 0.6%, O=C(c1cc2cc(Cl)ccc2[nH]1)N1CCN(C(=O)c2ccco2)CC1 1.05%, O=C(O)c1[nH]c2ccc(Cl)cc2c1CC(=O)N1CCN(C(=O)c2ccco2)CC1 0.74%, CCOc1ccc(-c2nnc3ccc(SCC(=O)N4CCCCC4)nn23)cc1 1.74%, CCOc1ccc(CNC(=O)CCCn2nc(C)c3c(C)n(-c4ccc(C)cc4)nc3c2=O)cc1 12.6%, COc1cccc(C(=O)NC(=S)Nc2ccc(Cl)c(C(=O)O)c2)c1 1.26%, Cc1cccc(Nc2c([N+](=O)[O-])cc(C(=O)N3CC(=O)Nc4ccccc43)cc2[N+](=O)[O-])c1 3.38%, Cc1ccc(Nc2c([N+](=O)[O-])cc(C(=O)N3CC(=O)Nc4ccccc43)cc2[N+](=O)[O-])c(C)c1 -0.4%, CCOc1cc(/C=C/c2nc3cc(C)c(C)cc3s2)ccc1OCC(=O)N1CCOCC1 15.4%, Cn1cc(CN2CCCC(CO)(Cc3ccccc3)C2)cn1 (centres undefined) -1.49%, CCN1CCCC(CO)(Cc2ccccc2)C1 (centres undefined) -0.72%, Cc1nn(C)c(Cl)c1CN1CCCC(CO)(Cc2ccccc2)C1 (centres undefined) 62.6%, Cc1nn(C)c(Cl)c1CN1CCCC(CO)(Cc2cccc(Cl)c2)C1 (centres undefined) 68.4%, O=C(COC(=O)c1ccc(F)cc1F)Nc1cccnc1Cl 1.68%, CSc1nc(N)c(NC(=O)c2ccc(Br)o2)c(=O)[nH]1 0.99%, CCOC(=O)c1c(C)[nH]c(C(=O)NCc2ccccn2)c1C -0.66%, COc1ccc(NC(=S)NCCc2c(C)[nH]c3ccc(OC)cc23)cc1 1.21%, COc1ccc(NC(=O)CCn2c(=O)c3cccn3c3ccccc32)c(OC)c1 8.66%, COc1ccc(NC(=O)CCn2c(=O)c3cccn3c3ccccc32)cc1 3.29%, C=CCCCCCCCCC(=O)NN 1.7%, CCc1nnc(NC(=O)Cc2c[nH]c3ccccc23)s1 2.52%, Cc1cnc(NC(=O)Cc2c[nH]c3ccccc23)s1 3.89%, C=C(C)C(=O)Nc1cccc(C2=NOC3(C2)C[C@H](C(N)=O)N(C(=O)c2ccccc2)C3)c1 (some centres undefined) 1.43%, NC(=O)[C@@H]1CC2(CC(c3cccc(NC(=O)COc4ccc(Cl)cc4)c3)=NO2)CN1C(=O)c1ccccc1 (some centres undefined) 15.3%, C/C=C(/C)C(=O)Nc1cccc(C2=NOC3(C2)C[C@@H](C(N)=O)N(C(=O)c2ccc(OC)cc2)C3)c1 (some centres undefined) 0.8%, NC(=O)[C@H]1CC2(CC(c3cccc(NC(=O)COc4ccc(Cl)cc4)c3)=NO2)CN1C(=O)c1ccc(Cl)cc1 (some centres undefined) -1.09%, C=CCn1c(-c2cccn(Cc3ccc(Cl)cc3Cl)c2=O)n[nH]c1=S 8.02%, CCCN1CCOC(CC(=O)Nc2ccc([N+](=O)[O-])cc2)C1=O (centres undefined) -1%, O=C(c1cccc(S(=O)(=O)N2CCCC2)c1)N1CCN(c2ncccn2)CC1 1.05%, CCOC(=O)C1CCN(C(=O)c2cccc(S(=O)(=O)N3c4ccccc4CC3C)c2)CC1 (centres undefined) 0.5%, CC1CN(C(=O)c2cccc(S(=O)(=O)Nc3ccc(Cl)cc3)c2)CC(C)O1 (centres undefined) 4.6%, CCC(OC(=O)c1ccco1)C(=O)NCc1ccc(OC)cc1 (centres undefined) 1.29%, O=C(O)/C(=C\c1cccc(F)c1)c1ccc(S(=O)(=O)N2CCCCC2)s1 3.11%, COc1ccc2nc(/C=N/NC(=O)[C@H](CCSC)NC(=O)OC(C)(C)C)ccc2c1 18.6%, Cc1ccc2cc(/C=N/NC(=O)[C@H](C)NC(=O)OC(C)(C)C)c(Cl)nc2c1 2.96%, CCC(C)[C@H](NC(=O)OC(C)(C)C)C(=O)N/N=C/c1cccc2nccnc12 (some centres undefined) 0.75%, COc1ccc2nc(/C=N/NC(=O)CCCCCNC(=O)OC(C)(C)C)ccc2c1 6.33%
